Giardia kill – Small Molecules that selectively kill Giardia lamblia: qHTS; Giardia lamblia trophozoite viability; activity change, % at 7.66 µM, hits read low; hit rate 0.15% among 340,000; AID 540267, 2011; in the data active = activity change below about -80%; inconclusive = between about -30% and that limit;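 also: parasites exposed to compound for two days anaerobically before the ATP read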
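Trophozoites 100 cells/well + cpd; 48 hrs, 37 deg C, anaerobic. ATPLite 1-Step added, 15-30 min RT, luminescence read (ATP-based viability).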
TDP1 inh – qHTS Assay for Inhibitors of Tyrosyl-DNA Phosphodiesterase (TDP1); recombinant TDP1, AlphaScreen DNA substrate cleavage; hit rate 0.28% among 350,000; Tyrosyl-DNA phosphodiesterase 1 (Homo sapiens), Q9NUW8; AID 485290, 2010; Potency, µM (titrated, usually from 130 µM), usual class: inhibitors; also: nearly all actives have a fitted effect of over 40% in size
Target sequence (Q9NUW8 whole entry, looked up): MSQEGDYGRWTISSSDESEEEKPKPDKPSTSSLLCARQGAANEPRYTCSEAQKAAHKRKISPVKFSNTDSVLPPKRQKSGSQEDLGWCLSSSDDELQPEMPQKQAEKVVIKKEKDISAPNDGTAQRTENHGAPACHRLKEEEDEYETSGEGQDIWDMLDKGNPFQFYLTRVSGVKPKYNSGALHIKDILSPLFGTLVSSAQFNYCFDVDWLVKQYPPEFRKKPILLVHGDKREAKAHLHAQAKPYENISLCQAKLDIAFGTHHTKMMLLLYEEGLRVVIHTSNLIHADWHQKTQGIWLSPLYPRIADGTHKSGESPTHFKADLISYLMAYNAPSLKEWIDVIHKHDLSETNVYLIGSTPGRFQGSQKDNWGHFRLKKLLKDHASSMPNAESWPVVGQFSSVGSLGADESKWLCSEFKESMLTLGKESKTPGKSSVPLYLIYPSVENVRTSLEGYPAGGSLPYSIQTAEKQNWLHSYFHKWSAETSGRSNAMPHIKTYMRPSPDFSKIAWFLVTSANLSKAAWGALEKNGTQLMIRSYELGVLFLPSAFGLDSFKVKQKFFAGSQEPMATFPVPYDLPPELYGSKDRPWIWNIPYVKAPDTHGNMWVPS
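Recombinant human Tdp1 (E. coli-expressed, 1 nM final) preincubated with compounds 15 min at room temperature, then 5'-biotin/3'-phosphotyrosine-FITC DNA substrate (15 nM final) added for 5 min. AlphaScreen beads (10 ug/ml final) added 10 min; cleavage lowers signal.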
TDP1 cell noCPT – qHTS for Inhibitors of human tyrosyl-DNA phosphodiesterase 1 (TDP1): qHTS in cells in absence of CPT. DT40 Tdp1-/- hTDP1 cells, no CPT, ATP luminescence, 48 h. Potency, µM (top dose mostly 46.2 µM), actives largely listed as inhibitors. hit rate 15% among 420,000; also: nearly all actives have a fitted effect of over 55% in size
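Cells were dispensed at 400 per well, compounds added by pin tool, plates incubated ≥48 hr at 37 °C, then CellTiter-Glo added for 30 min at room temperature before luminescence reading. Line: DT40 Tdp1-/- complemented with hTDP1; camptothecin omitted.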
IL-1B inflam inh – qHTS for Inhibitors of Inflammasome Signaling: IL-1-beta AlphaLISA Primary Screen; hit rate 4.7% among 360,000; THP-1 LPS/ATP IL-1B secretion, AlphaLISA, 16 h; hits give low values; activity change, % at 57.5 µM; in the data active = activity change below about -50%; inconclusive = mostly about -30% to -49%
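THP-1 cells pretreated 1 hr with compounds (up to 57.5 uM final), then stimulated with LPS (250 ng/mL final) plus ATP (1.25 mM final); secreted IL-1B measured by AlphaLISA after 16 hr, decreased signal indicating inhibition.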
ELG1 repair inh – qHTS screen for small molecules that inhibit ELG1-dependent DNA repair in human embryonic kidney (HEK293T) cells expressing luciferase-tagged ELG1 | HEK293T ELG1-luciferase reporter, luminescence, 16 h; DNA damage induced by 5-fluorouridine | Potency, µM (series often up to 46.1 µM), actives largely listed as inhibitors | hit rate 2.3% among 330,000 | AID 504467, 2011; also: nearly all actives have a fitted effect of over 55% in size
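Cells (2,000 per well) received 5-fluorouridine plus test compound or DMSO and were incubated 16 hr at 37 °C, 5% CO2. Luciferase activity was read by luminescence 30 min after ONE-Glo addition; signal suppression marked inhibition of damage-induced ELG1 function.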
DT40 TDP1 CPT – qHTS for Inhibitors of human tyrosyl-DNA phosphodiesterase 1 (TDP1): qHTS in cells in presence of CPT; AID 686979, 2013; Potency, µM (series often up to 46.2 µM), hits mostly inhibitors; chicken DT40 Tdp1-/-;hTDP1 cells + 20 nM CPT, ATP luminescence, 48 h; hit rate 12% among 420,000; also: nearly all actives have a fitted effect of over 55% in size
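Chicken DT40 Tdp1-/- cells complemented with human TDP1, 400 cells/well, exposed to compounds plus 20 nM camptothecin for at least 48 h at 37 C; viability read as ATP content by CellTiter-Glo luminescence.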
Of the large screens only hits and unclear results are named; the others gave an inactive call. Sampled rows, rich in hits. Any-hit rate of the full collection: about 19%. Unless noted, calls follow the shape of the dose curve; as a rule, active = well fitted curve in the direction sought with a large enough effect; inconclusive = small, poorly fitted or top-dose-only effect, or another doubt; inactive = no such curve, though single readings can be large; an effect the other way counts as inactive or inconclusive.

CCN(c1ccccc1)S(=O)(=O)c1nnc(NC(=O)C2CCCCC2)s1	none (no result: Giardia kill, IL-1B inflam inh, ELG1 repair inh)
CCc1ccc(/C=N\n2cnnc2)cc1	none
O=C(c1ccccc1)c1sc(N2CCCCCC2)nc1-c1ccccc1	TDP1 inh inconclusive, TDP1 cell noCPT 14.6µM, ELG1 repair inh inconclusive, DT40 TDP1 CPT inconclusive
CC(C)(C)n1ncc2c(=O)n(CC(=O)NCc3ccccc3)cnc21	TDP1 cell noCPT 6.5µM, ELG1 repair inh inconclusive, DT40 TDP1 CPT 8.2µM
Cc1ccc(NS(=O)(=O)c2c(C)[nH]c(C)c2C(=O)N2CCCC2)cc1	none
O=C(COC(=O)c1cc([N+](=O)[O-])ccc1N1CCOCC1)c1ccc(F)cc1	TDP1 cell noCPT inconclusive
Cn1c(=O)c2c(nc(N3CCCCC3)n2CC(O)COc2ccccc2)n(C)c1=O (stereo unspecified)	TDP1 cell noCPT 16µM, DT40 TDP1 CPT inconclusive (no result: TDP1 inh)
Cc1ccc(-c2nn(-c3ccc(F)cc3)cc2C(=O)NCCCN2CCCC2=O)cc1	ELG1 repair inh inconclusive, DT40 TDP1 CPT 0.21µM
O=C(NCc1ccc(F)cc1)C(=O)NCC1OCCN1S(=O)(=O)c1cc(F)ccc1F (stereo unspecified)	none (no result: Giardia kill, TDP1 inh, ELG1 repair inh)
NC(=O)C1CCCN(C(=O)c2ccc(NC(=O)c3cccs3)cc2)C1 (stereo unspecified)	none
COC(=O)c1ccccc1NC(=S)NC(=O)c1cccc2ccccc12	TDP1 cell noCPT inconclusive, DT40 TDP1 CPT 16µM
O=C(CSc1ncnc2ccccc12)NCc1ccco1	TDP1 inh inconclusive
CC(Oc1ccc(C(C)(C)C)cc1)C(=O)NCC(c1ccco1)N1CCCC1 (stereo unspecified)	TDP1 cell noCPT 21µM, IL-1B inflam inh inconclusive, DT40 TDP1 CPT 23µM
C=CCn1c(=O)[nH]c2cc(C(=O)N3CCN(c4cc(C)ccc4C)CC3)ccc2c1=O	TDP1 cell noCPT inconclusive, DT40 TDP1 CPT inconclusive
CC1C(=O)N(Cc2cn(CC3CCCCC3)nn2)CCS(=O)(=O)N1Cc1ccc(-c2cccc(CO)c2)cc1 (stereo unspecified)	TDP1 cell noCPT 23µM, DT40 TDP1 CPT 15µM (no result: Giardia kill, TDP1 inh, ELG1 repair inh)
CC(C)C(C)NC(=O)COc1ccc(OCc2ccccc2)cc1 (stereo unspecified)	TDP1 cell noCPT inconclusive, DT40 TDP1 CPT inconclusive
N=C1/C(=C/c2ccc(-c3cccc(C(=O)O)c3)o2)C(=O)N=C2SC=C(c3ccccc3)N12	TDP1 inh 35.5µM, ELG1 repair inh inconclusive, DT40 TDP1 CPT inconclusive
Cc1ccc(C(=O)N(Cc2cccnc2)Cc2cc3cc(C)ccc3n3nnnc23)cc1	TDP1 cell noCPT inconclusive, ELG1 repair inh 20.6µM, DT40 TDP1 CPT 18.4µM
COc1ccc(N2CCN(C(=O)C3CCN(c4nc5ccc(C)cc5[nH]4)CC3)CC2)cc1	TDP1 cell noCPT 8.2µM, DT40 TDP1 CPT 10µM (no result: Giardia kill, IL-1B inflam inh, ELG1 repair inh)
O=C(Nc1nc(-c2cccs2)cs1)c1cccc(S(=O)(=O)N2CCCCC2)c1	TDP1 cell noCPT 26µM, ELG1 repair inh inconclusive, DT40 TDP1 CPT inconclusive
O=C(NCc1ccccn1)c1ccc2c(=O)n(CCc3ccccc3)c(=O)[nH]c2c1	TDP1 cell noCPT inconclusive, DT40 TDP1 CPT 20.6µM
O=C(NCCCO)C(=O)NCC(c1ccc2c(c1)OCO2)N1CCN(c2ccc(F)cc2)CC1 (stereo unspecified)	none
CCc1ccc(NC(=O)CSc2ccc(-c3sc(-c4ccccc4)nc3C)nn2)cc1	TDP1 cell noCPT 12µM, DT40 TDP1 CPT inconclusive (no result: Giardia kill, IL-1B inflam inh, ELG1 repair inh)
Cc1[nH]nc2c1C(c1ccc(-c3ccc(Cl)cc3)o1)C(C#N)=C(N)O2 (stereo unspecified)	TDP1 cell noCPT inconclusive, IL-1B inflam inh -101, ELG1 repair inh inconclusive, DT40 TDP1 CPT 13µM
CCOc1ccc(OCCC(=O)OCC(=O)NC(C)c2ccccc2)cc1 (stereo unspecified)	none (no result: TDP1 inh)
